Assay [1] can be described thus: anti-His antibody binders, primary screen, artefact control for SMM control protein annotation, biochemical, small-molecule microarray, 635 nm fluorescence (AID 1128).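 Note: score merges feature fluorescence with signal-to-noise for each printed compound spot.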 The settings on record: anti-His Alexa647 antibody binding, higher = more signal.
Assay [2] relates to Human papillomavirus type 1a E7 protein (residues 1-88). The assay is described as follows: HPV1a E7 small-molecule binders, primary screen, biochemical, small-molecule microarray, residues 1-88, 635 nm (AID 1129). The following applies: small-molecule microarray binding, fluorescence 635 nm; higher = more signal.
Assay [3] concerns the target Focal adhesion kinase 1 (Homo sapiens) (UniProt Q05397). Description: small-molecule microarray binders of FAK, primary screen, biochemical, 635/667 nm fluorescence, BSA, DTT (AID 1130).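 Note: composite of spot emission at 667 nm and signal to noise over triplicate slides.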 The settings on record: PTK2 binding, 635 nm fluorescence, higher = more signal.
The test system of assay [4] is Fibrinogen (Alexa647-labelled). Description: fibrinogen binders on compound microarrays, profiling panel, artefact control for SMM control-protein annotation, biochemical, small-molecule microarray, 635/667 nm fluorescence (AID 1131).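 Note: z-score merges 667 nm fluorescence with per-spot signal-to-noise over triplicate slides.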 The following applies: fibrinogen-A647 binding fluorescence, higher = more signal.
The target of assay [5] is Follistatin (Homo sapiens) (UniProt P19883). Description: follistatin binders on small-molecule microarrays, primary screen, biochemical, small-molecule microarray, 635/667 nm fluorescence (AID 1132). The settings on record: FST binding, 635 nm fluorescence, higher = more signal.
In assay [6] the target is Fibroblast growth factor 2 (Homo sapiens) (UniProt P09038). Description: FGF2 binders on small-molecule microarrays, primary screen, biochemical, small-molecule microarray, 635/667 nm fluorescence (AID 1133). The settings on record: small-molecule microarray binding, FGF2, fluorescence 635/667; higher = more signal.
Assay [7] is described as follows: mitochondrial membrane potential change in A549 cells, profiling panel, cell-based, JC-1 fluorescence, basal, 24 h, 100 nL (AID 1138).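 Note: A549 lung adenocarcinoma cells under basal conditions with no added stimulus; test concentration not given here.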 The following applies: higher = more signal.
Another assay has as its system Lefty1. Description: Lefty1 binders on small-molecule microarrays, primary screen, biochemical, small-molecule microarray, 635/667 nm fluorescence (AID 1139). The following applies: small-molecule microarray binding, fluorescence 635/667; higher = more signal.
In assay [8] the test system is wheat germ agglutinin (Triticum aestivum), Alexa647-labelled. The assay is described as follows: wheat germ agglutinin binders on compound microarrays, profiling panel, artefact control for SMM control-protein annotation, biochemical, small-molecule microarray, 635/667 nm fluorescence (AID 1140).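 Note: score merges 667 nm feature emission with signal to noise over triplicate slides.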 The settings on record: WGA-A647 binding, 635 nm fluorescence, higher = more signal.

Assay [9] deals with Luciferin 4-monooxygenase (Photinus pyralis) (UniProt P08659). The assay is described as follows: firefly luciferase enzyme inhibitors, primary screen, biochemical, luminescence, purified enzyme, 2006 set (AID 1141).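 Note: cell-free assay with purified firefly luciferase at 100 ng per well in PBS; test concentration not given here.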 The following applies: SteadyGlo luminescence, 30 min, higher = more signal, called active from +8 up or from −8 down.

The source of these data is PubChem BioAssay.

The source made the active and inactive calls.

Sequence of Fibroblast growth factor 2 (Homo sapiens) (P09038 whole entry, looked up): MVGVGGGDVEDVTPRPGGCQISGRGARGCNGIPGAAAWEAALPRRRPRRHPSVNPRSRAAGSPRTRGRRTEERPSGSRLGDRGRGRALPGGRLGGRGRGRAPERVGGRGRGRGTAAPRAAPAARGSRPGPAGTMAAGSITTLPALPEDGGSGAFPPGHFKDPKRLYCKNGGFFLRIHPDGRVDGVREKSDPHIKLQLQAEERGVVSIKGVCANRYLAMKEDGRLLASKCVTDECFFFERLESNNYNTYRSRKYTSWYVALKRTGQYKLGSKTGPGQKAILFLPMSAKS
Sequence of Follistatin (Homo sapiens) (P19883 whole entry, looked up): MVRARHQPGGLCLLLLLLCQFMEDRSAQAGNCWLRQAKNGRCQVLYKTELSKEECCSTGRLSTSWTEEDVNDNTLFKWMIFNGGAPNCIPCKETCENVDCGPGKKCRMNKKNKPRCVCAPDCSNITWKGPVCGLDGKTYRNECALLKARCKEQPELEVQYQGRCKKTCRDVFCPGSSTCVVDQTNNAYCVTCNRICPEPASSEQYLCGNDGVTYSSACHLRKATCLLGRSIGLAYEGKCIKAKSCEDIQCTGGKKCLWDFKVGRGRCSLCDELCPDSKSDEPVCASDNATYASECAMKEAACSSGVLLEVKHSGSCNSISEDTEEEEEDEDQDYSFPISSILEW
Sequence of Focal adhesion kinase 1 (Homo sapiens) (Q05397 whole entry, looked up): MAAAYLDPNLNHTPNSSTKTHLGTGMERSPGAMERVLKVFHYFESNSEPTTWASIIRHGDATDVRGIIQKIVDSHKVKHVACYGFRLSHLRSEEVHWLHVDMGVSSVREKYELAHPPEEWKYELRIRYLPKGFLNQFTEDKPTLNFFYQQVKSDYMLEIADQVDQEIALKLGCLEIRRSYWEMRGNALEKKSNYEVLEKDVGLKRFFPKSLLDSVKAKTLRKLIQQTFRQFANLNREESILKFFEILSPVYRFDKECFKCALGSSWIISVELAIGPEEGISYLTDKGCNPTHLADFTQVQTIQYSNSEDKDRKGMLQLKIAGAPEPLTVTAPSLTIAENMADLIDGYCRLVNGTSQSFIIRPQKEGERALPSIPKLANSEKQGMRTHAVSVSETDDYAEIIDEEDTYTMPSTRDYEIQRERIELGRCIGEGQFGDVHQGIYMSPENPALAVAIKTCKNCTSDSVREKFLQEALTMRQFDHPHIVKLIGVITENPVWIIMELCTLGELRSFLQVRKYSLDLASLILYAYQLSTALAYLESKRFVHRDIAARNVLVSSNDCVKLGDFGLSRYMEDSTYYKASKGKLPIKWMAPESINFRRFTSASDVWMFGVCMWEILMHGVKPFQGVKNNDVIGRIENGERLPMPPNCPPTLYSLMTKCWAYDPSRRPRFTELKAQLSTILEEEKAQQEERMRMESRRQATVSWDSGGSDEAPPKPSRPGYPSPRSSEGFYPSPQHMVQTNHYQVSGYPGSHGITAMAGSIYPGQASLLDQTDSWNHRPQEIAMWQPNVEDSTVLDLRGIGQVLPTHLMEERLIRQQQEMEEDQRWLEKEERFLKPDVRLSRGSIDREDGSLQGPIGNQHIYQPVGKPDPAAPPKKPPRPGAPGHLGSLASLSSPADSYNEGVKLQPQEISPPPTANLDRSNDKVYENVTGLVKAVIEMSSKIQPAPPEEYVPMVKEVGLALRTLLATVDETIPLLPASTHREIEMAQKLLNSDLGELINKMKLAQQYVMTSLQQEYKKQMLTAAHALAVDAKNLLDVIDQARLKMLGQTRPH
Sequence of Luciferin 4-monooxygenase (Photinus pyralis) (P08659 whole entry, looked up): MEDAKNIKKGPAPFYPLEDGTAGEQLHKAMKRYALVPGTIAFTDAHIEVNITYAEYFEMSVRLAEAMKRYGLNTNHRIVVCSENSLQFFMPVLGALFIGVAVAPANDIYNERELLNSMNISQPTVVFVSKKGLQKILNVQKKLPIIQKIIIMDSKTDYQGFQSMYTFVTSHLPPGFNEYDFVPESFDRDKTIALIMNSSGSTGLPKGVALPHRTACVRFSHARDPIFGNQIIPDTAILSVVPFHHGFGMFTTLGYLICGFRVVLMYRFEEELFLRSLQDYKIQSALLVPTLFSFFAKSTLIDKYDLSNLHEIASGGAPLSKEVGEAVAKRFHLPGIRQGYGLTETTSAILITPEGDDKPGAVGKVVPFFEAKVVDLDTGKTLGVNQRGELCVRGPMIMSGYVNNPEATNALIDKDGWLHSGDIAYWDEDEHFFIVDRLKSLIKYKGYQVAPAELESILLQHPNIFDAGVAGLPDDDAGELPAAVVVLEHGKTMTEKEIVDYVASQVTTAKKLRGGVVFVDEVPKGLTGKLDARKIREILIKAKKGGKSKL

With `[N-]=[N+]=NCc1ccccc1[C@H]1OC(c2ccc(OCCCO)cc2)=N[C@@]1(Cc1ccccc1N=[N+]=[N-])C(=O)N1CCCCC1`, the composite z-score in assay [1] stood at 2.35; in assay [2], 1.23; in [3], 0.529; in [4], 0.974; in assay [5], 1.34; in assay [6] it was 1.56. The figures for the composite z-score (in the assay on Lefty1; in assay [8]) were 0.68 and 0.681, respectively. For the same compound, the z-score in assay [7] was 2.16; in assay [9], -1.9 (inactive).

As to `CCOC(=O)C1=CCC(c2cccc(Cl)c2)O1` (stereo not given), the composite z-score in [1] was 0.433; in [2], 0.54; in [3], -0.192; in assay [4], 0.2; in assay [5], -0.0085; in assay [6], -0.505. Besides, the composite z-score was -0.0196 in the assay on Lefty1 and 0.225 in assay [8]. For the same compound, the figures for the z-score in assay [7] and in assay [9] were -1.14 and 1.7 (inactive), respectively.

Consider `COCC(=C=CC[C@@H](O)c1ccccc1OCCO)C[C@@H](O)COCc1ccccc1`, for which the composite z-score in assay [1] was 0.477; in [2] it was 1.01; in assay [3] it was -0.134; in assay [4], 0.357; in assay [5], 0.403; in [6] it was 0.456. Further, the figures for the composite z-score (in the assay on Lefty1; in assay [8]) were 0.317 and 1.05, respectively. Further, the figures for the z-score in assay [7] and in assay [9] were 1.8 and -2.4 (inactive), respectively.

On to `C=CC[C@@]1(C(=O)NCCN2CCOCC2)N=C(c2ccc(OCCCO)cc2)O[C@@H]1c1ccccc1`, for which the composite z-score amounted to 0.432 in [1]; 1.24 in assay [2]; 0.49 in [3]; 0.755 in [4]; 1.46 in [5]; 1.73 in assay [6]. The composite z-score worked out at 1.55 in the assay with Lefty1 and 0.978 in [8]. In addition, the z-score in assay [7] was -0.185; in [9], -0.43 (inactive).

For `[N-]=[N+]=Nc1ccccc1[C@H]1OC(c2ccc(OCCCO)cc2)=N[C@@]1(Cc1ccccc1)C(=O)NCc1ccccc1`, the composite z-score is 1.29 in assay [1]; 1.2 in assay [2]; 0.425 in assay [3]; 0.997 in assay [4]; 1.15 in assay [5]; 0.291 in assay [6]. For the same compound, the composite z-score came out at 0.362 in the assay on Lefty1 and 0.415 in [8]. The results for the z-score in [7] and in assay [9] were 0.361 and -6.55 (inactive), respectively.

Consider `COC(=O)[C@@]1(Cc2ccccc2)[C@H]2c3cc(C(=O)N4CCCC4)n(CCO)c3C[C@H]2CN1C(=O)c1ccccc1`, for which the composite z-score in assay [1] came to 0.931; in [2] it was 0.992; in assay [3] it was 0.747; in [4], 0.488; in [5], 0.961; in [6], 0.0586. The figures for the composite z-score (in the assay with Lefty1; in assay [8]) were -0.493 and 1.12, respectively. Also, the results for the z-score in [7] and in [9] were 0.841 and 0.891 (inactive), respectively.

With `O=C1NC(=O)C2C1C=CC(C(O)c1ccc(-c3ccccc3)s1)N2Nc1ccccn1` (stereo not given), the composite z-score came out at 0.322 in assay [1]; 0.642 in assay [2]; 0.0118 in [3]; 0.347 in assay [4]; 0.689 in [5]; 0.0993 in [6]. Besides, the composite z-score was 0.0042 in the assay with Lefty1 and 0.807 in [8]. Also, the z-score in [7] is 0.291; in assay [9] it was -0.86 (inactive).

As for `C[C@H]1NC(=O)C([C@@H](C)OCc2ccccc2)NC(=O)[C@@]23C(=O)N[C@@H](Cc4ccccc4)C2[C@H](C)[C@@]2(C)O[C@H]2C3/C=C/CC/C=C/CNC1=O` (stereo not given in full), the composite z-score is -0.342 in assay [1]; -0.413 in assay [2]; -0.305 in assay [3]; 0.42 in assay [4]; 0.607 in assay [5]; 0.588 in assay [6]. In addition, the composite z-score in the assay on Lefty1 stood at 0.331; in [8], 0.384. Moreover, the z-score in assay [7] was -0.198; in assay [9], -0.749 (inactive).
